Experiment [1] concerns Zika virus NS2B-NS3 protease (unlinked). Kind of experiment: Optimization of GU AMC qHTS for Zika virus inhibitors: Unlinked NS2B-NS3 protease assay (AID 1347151). Also: nearly all actives have a fitted effect of over 80% in size. The method in brief: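 Noncovalent NS2B hydrophilic domain–NS3 protease complex (25 nM final) in 10 mM Tris-HCl pH 8.0, 0.01% Tween 20; AMC substrate, room temperature 15 min (~20% conversion); fluorescence change normalized, 4-parameter Hill fit.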
On the technique in general: qHTS replaces the single test concentration by a dilution series.

In experiment [2] the test system is Zika virus NS2B-NS3 protease (linked). Kind of experiment: 384 well plate NINDS AMC confirmatory qHTS for Zika virus inhibitors (AID 1347163).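 Also: linked protease at 5 30 or 60 nM final depending on run; fluorescence of AMC released from Ac-VKTGKR-AMC peptide cleaved by the protease; top concentration of the series differs between compounds; nearly all actives have a fitted effect of over 50% in size.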 The method in brief:
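Enzyme (5, 30 or 60 nM final) first met test compounds for ~15 min. The AMC-tagged peptide Ac-VKTGKR-AMC followed at 30 microM. Fluorescence was then recorded at 25 min and scaled against no-enzyme and no-inhibitor wells.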

Experiment [3] is described as follows: Tertiary RLuc qRT-PCR qHTS assay for Zika virus inhibitors (AID 1347169). Also: potency is read from the fitted curve at half-maximal effect; nearly all actives have a fitted effect of over 55% in size. Summed up:
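Vero cells (1,000/well) infected with recombinant ZIKV-RLuc (Cambodian) at MOI 1-2 after compound addition, 48-72 hrs at 37 degrees C. Live-cell Renilla luciferase substrate added; luminescence read after 1-1.5 hrs.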
A general note: In qPCR the cycle at which signal appears reflects the starting amount.

Experiment [4] in a line: S16 Schwann cell viability assay (CellTiter-Glo assay) (AID 624031). Also: nearly all actives have a fitted effect of over 70% in size. Summed up: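 Native S16 rat Schwann cells in DMEM/10% FBS without phenol red were incubated overnight, then exposed to compounds for 24 h at 37 °C/5% CO2. Viability was read as ATP luminescence (CellTiter-Glo), normalized to no-cell wells and DMSO (0%).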
(ATP-based viability assays read luminescence as a measure of living cells.)

Experiment [5] can be described thus: S16 Schwann cell PMP22 intronic element firefly luciferase assay (AID 624032). Also: nearly all actives have a fitted effect of over 30% in size. Summed up: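 Luciferase reporter of PMP22 intronic-element expression in stably transfected S16 rat Schwann cells, read by ONE-Glo luminescence after 24 h compound exposure at 37 C. Activity scaled between DMSO (0%) and positive-control PTC124; concentration-effect curves quality-classified.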

For a further experiment, the system named is 3D7. Kind of experiment: qHTS profiling for inhibitors of Plasmodium falciparum proliferation (AID 504749). Also: potency is read from the fitted curve at half-maximal effect; nearly all actives have a fitted effect of over 60% in size. As to conditions: P. falciparum in erythrocytes, SYBR Green DNA, 72 h; series mostly up to 28.7 µM. The method in brief: (§1)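 In a 72 h erythrocytic culture (37 C, humidified, 5% CO2) at 2.5% hematocrit and 0.3% starting parasitemia, compounds were tested; SYBR Green I in detergent lysis buffer stained parasite DNA overnight.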

A further experiment concerns AA1029. The experiment is described as above. The following applies: P. falciparum in erythrocytes, SYBR Green DNA, 72 h; series mostly up to 28.7 µM. Summed up:
as §1

The next experiment concerns AS120. Described as above. As to conditions: P. falciparum in erythrocytes, SYBR Green DNA, 72 h; series mostly up to 28.7 µM. Summed up: as §1
Another experiment deals with C2A. The experiment is described as above. As to conditions: P. falciparum in erythrocytes, SYBR Green DNA, 72 h; series mostly up to 28.7 µM. Summed up:
as §1

The next experiment concerns CP185. Described as above. The following applies: P. falciparum in erythrocytes, SYBR Green DNA, 72 h; series mostly up to 28.7 µM. The method in brief: as §1
For the next experiment, the system named is CP192. The description is as above. As to conditions: P. falciparum in erythrocytes, SYBR Green DNA, 72 h; series mostly up to 28.7 µM. The method in brief:
as §1

The next experiment concerns CP194. The description is as above. As to conditions: P. falciparum in erythrocytes, SYBR Green DNA, 72 h; series mostly up to 28.7 µM. Summed up: as §1
The test system of another experiment is CP201. The experiment is described as above. The following applies: P. falciparum in erythrocytes, SYBR Green DNA, 72 h; series mostly up to 28.7 µM. Summed up: as §1
A further experiment has as its system CP203. Described as above. The following applies: P. falciparum in erythrocytes, SYBR Green DNA, 72 h; series mostly up to 28.7 µM. Summed up: as §1
Another experiment relates to CP211. Described as above. The following applies: P. falciparum in erythrocytes, SYBR Green DNA, 72 h; series mostly up to 28.7 µM. The method in brief:
as §1

The target in experiment [6] is Pyruvate kinase PKM (Homo sapiens) (UniProt P14618). As to the kind of experiment: qHTS Assay for Activators of Human Muscle Pyruvate Kinase (AID 954; active = well fitted curve in the direction sought with a large enough effect, not every such curve was filed as active). The method in brief: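 Compound pinned into substrate mix (0.5 mM PEP, 0.1 mM ADP), then 0.1 nM PKM2 added; 1 h, RT. Stop/detection luciferase reagent added, luminescence read. Normalized to no-inhibition and no-enzyme or reference-inhibitor controls.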

Experiment [7] has as its target alpha-glucosidase (Oryza sativa, rice) (UniProt Q653V4). Kind of experiment: Counterscreen for Glucocerebrosidase Inhibitors: qHTS Assay for Rice alpha-Glucosidase at pH 5.0 (AID 997). Summed up: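 Endpoint fluorogenic assay at pH 5.0: compounds (0.7 nM to 77 uM) titrated against 4 nM rice enzyme and 400 uM 4-MU-alpha-glucoside for 20 min at room temperature; NaOH/glycine stop, read ex 365/em 440 nm, Hill-fitted AC50.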

Experiment [8] in a line: Counterscreen qHTS for small molecule stabilizers of the endoplasmic reticulum resident proteome: GLuc-NoTag assay (AID 1508627).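 Also: SH-SY5Y cells given compound then 100 nM thapsigargin to empty ER calcium.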 Summed up:
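Counterscreen line: SH-SY5Y-GLuc-NoTag cells, treated with compound 19 hr before a 4 hr, 100 nM thapsigargin calcium depletion. Secreted Gaussia luciferase in the medium was measured by luminescence after coelenterazine was added (0.07x final), with cells unlysed.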

Experiment [9] concerns the target Rap guanine nucleotide exchange factor 3 (Homo sapiens) (UniProt O95398). As to the kind of experiment: Confirmatory qHTS for agonist of cAMP-regulated guanine nucleotide exchange factor 3 (EPAC1) (AID 1645881).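 Also: EPAC1 catalysed release of BODIPY-GDP from Rap1B seen as fluorescence loss; nearly all actives have a fitted effect of over 75% in size.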
The target in experiment [10] is Rap guanine nucleotide exchange factor 4 (Homo sapiens) (UniProt Q8WZA2). Kind of experiment: Confirmatory qHTS for agonist of cAMP-regulated guanine nucleotide exchange factor 4 (EPAC2) (AID 1645884).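 Also: nucleotide exchange releases bodipy-GDP from Rap1 and this lowers its fluorescence; nearly all actives have a fitted effect of over 65% in size.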

“And” between values parts separate entries of the source, which are not always exact repeats. Identical values can stand only once. Inconclusive results are not listed. The source made the active and inactive calls. Unless noted, calls follow the shape of the dose curve; as a rule, active = well fitted curve in the direction sought with a large enough effect; inconclusive = small, poorly fitted or top-dose-only effect, or another doubt; inactive = no such curve, though single readings can be large; an effect the other way counts as inactive or inconclusive.

Rap guanine nucleotide exchange factor 4 (Homo sapiens), sequence (Q8WZA2 whole entry, looked up): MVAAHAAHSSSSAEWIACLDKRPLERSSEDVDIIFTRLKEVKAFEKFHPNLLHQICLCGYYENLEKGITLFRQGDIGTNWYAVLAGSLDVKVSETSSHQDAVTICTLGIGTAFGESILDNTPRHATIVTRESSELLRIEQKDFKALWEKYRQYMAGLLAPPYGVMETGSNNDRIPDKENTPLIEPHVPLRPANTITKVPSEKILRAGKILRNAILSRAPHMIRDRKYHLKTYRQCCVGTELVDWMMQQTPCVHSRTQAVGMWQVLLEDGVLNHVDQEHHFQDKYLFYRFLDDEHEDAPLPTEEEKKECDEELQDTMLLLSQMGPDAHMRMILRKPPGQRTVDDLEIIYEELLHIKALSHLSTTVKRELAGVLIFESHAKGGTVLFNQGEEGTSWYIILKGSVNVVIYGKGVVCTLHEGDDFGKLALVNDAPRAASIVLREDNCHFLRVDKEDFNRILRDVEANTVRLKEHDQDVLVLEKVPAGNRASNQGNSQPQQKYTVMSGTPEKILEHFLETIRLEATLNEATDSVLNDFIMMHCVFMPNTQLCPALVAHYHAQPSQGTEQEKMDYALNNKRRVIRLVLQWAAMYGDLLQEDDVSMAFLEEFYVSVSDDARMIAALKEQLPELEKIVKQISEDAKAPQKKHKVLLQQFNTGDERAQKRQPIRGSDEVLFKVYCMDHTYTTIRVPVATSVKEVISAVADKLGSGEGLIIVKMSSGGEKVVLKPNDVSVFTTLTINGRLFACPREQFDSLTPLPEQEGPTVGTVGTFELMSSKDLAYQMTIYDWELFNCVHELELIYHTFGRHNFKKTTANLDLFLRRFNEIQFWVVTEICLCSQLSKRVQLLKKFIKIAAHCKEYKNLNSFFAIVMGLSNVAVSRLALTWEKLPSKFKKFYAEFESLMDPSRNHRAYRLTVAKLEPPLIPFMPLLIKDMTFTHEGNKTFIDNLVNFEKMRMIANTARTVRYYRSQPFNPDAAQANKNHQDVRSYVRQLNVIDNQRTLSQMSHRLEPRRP
Pyruvate kinase PKM (Homo sapiens), sequence (P14618 whole entry, looked up): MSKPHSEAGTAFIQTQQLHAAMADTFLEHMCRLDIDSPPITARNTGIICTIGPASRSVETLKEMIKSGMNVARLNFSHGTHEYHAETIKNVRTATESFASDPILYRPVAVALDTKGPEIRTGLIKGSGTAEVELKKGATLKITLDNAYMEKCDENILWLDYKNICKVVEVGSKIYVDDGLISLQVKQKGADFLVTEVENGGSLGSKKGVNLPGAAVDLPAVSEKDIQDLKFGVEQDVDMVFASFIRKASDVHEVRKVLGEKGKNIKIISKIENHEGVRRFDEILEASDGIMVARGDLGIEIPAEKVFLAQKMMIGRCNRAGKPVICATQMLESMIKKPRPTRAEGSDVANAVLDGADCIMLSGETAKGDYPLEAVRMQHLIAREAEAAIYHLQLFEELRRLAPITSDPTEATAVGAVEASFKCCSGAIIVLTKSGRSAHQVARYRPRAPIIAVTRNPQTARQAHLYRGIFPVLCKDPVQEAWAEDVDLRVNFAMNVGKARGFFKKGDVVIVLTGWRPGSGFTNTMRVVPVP
Rap guanine nucleotide exchange factor 3 (Homo sapiens), sequence (O95398 whole entry, looked up): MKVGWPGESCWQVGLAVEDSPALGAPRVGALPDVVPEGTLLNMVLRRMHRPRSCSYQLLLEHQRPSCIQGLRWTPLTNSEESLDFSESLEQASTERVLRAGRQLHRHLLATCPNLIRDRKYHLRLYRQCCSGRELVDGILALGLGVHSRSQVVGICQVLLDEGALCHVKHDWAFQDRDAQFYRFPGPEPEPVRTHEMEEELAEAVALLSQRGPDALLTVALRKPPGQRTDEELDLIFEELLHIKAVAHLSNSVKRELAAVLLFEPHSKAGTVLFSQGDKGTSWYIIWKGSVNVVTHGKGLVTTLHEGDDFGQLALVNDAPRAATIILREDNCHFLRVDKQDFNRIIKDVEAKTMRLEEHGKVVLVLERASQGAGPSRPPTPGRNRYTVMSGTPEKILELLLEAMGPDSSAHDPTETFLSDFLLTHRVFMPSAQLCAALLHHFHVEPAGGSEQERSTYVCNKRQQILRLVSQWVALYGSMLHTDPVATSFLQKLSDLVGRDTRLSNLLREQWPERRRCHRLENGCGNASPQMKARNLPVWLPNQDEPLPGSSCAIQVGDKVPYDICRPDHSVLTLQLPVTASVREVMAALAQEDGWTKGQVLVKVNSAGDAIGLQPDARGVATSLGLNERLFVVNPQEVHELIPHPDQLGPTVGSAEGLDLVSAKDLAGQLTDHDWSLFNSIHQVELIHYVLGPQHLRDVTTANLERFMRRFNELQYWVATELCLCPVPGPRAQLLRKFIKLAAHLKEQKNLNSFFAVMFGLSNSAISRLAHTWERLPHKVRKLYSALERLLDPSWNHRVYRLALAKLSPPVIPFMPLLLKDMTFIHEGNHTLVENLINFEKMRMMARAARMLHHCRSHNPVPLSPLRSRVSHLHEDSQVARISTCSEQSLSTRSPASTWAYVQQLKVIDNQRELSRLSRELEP

As for `CC[C@H](C)[C@H]1O[C@]2(CC[C@@H]1C)C[C@@H]1C[C@@H](C/C=C(\C)[C@@H](O[C@H]3C[C@H](OC)[C@@H](O[C@H]4C[C@H](OC)[C@@H](O)[C@H](C)O4)[C@H](C)O3)[C@@H](C)/C=C/C=C3\CO[C@@H]4[C@H](O)C(C)=C[C@@H](C(=O)O1)[C@]34O)O2`, the Potency entry in experiment [1] and in experiment [2] was “inactive” each time. In experiment [3], the Potency was 41.5 nM (active) and 2.62 µM (active).

With `O=C(CC1NCCC[C@H]1O)Cn1cnc2cc(Br)c(Cl)cc2c1=O` (stereo not given in full), the compound was classed as inactive in [4]. Moreover, the Potency entry in experiment [5] is “inactive”. Also, the Potency in the experiment with 3D7 is 1 µM (active); in the experiment on AA1029, 1 µM (active); in the experiment on AS120, 2 µM (active); in the experiment on C2A it was 3.16 µM (active); in the experiment with CP185 it was 2.82 µM (active); in the experiment with CP192, 3.38 µM (active). The Potency was 4.78 µM (active) with CP194, 3.38 µM (active) with CP201, 3.38 µM (active) in the experiment on CP203 and 3.38 µM (active) in the experiment with CP211.

As for `CC(C)=CCC/C(C)=C/CC/C(C)=C/CSc1ccccc1C(=O)O`, the outcome in [6] and in [7] was inactive.

As to `CS(=O)(=O)CCNCc1nc(-c2ccc3ncnc(Nc4ccc(OCc5cccc(F)c5)c(Cl)c4)c3c2)cs1`, the Potency result in [8] is “inactive”.

Consider `CN1CCN(CCC=C2c3ccccc3Sc3ccc(S(=O)(=O)N(C)C)cc32)CC1`, for which the compound was classed as inactive in experiment [6] and in [7].

On to `CCC(=O)O[C@H]1CC[C@H]2[C@@H]3CCc4cc(O)ccc4[C@H]3CC[C@]12C`, for which the compound was classed as inactive in experiment [9] and in experiment [10].

As to `O=c1[nH]ccc2c(S(=O)(=O)N3CCCNCC3)cccc12`, the Potency result in experiment [8] is “inactive”.

`C#C[C@]1(OC(C)=O)CC[C@H]2[C@@H]3CCC4=CC(=O)CC[C@@H]4[C@H]3CC[C@@]21C`: the compound was called inactive in experiment [9] and in [10].

The record behind these values is PubChem BioAssay (NCATS).
